Bioassay records as filed in PubChem.
An excerpt weighted towards active compounds, which were near 3.1% of everything screened.
EPAC2 antag: validation of human EPAC2 antagonists; Q8WZA2; EPAC2 Rap1B BODIPY-GDP exchange, fluorescence; Potency, µM (titrated, usually from 112 µM), usual class: inhibitors; actives 1.7% (n = 16,000); further: nearly all actives have a fitted effect of over 40% in size
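Fluorescent exchange read-out: 100 nM EPAC2 with 250 nM RAP1B–BODIPY-GDP and 50 uM GDP; BODIPY-GDP release lowers fluorescence. Read at 480/540 nm every 5 min for 30 min at room temperature; normalized to 6.5 mM cAMP.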
EPAC1 ag val: human EPAC1 agonism, validation | Potency, µM, most hits filed as activators | actives 1% (n = 16,000) | EPAC1 Rap1b BODIPY-GDP exchange, fluorescence | O95398; further: nearly all actives have a fitted effect of over 70% in size
Each line names hits and unclear results; the compound was inactive in the other large screens; ! = a repeat was not active. The call rests on the fitted dose curve; in most records, active means well fitted curve in the direction sought with a large enough effect; inconclusive means small, poorly fitted or top-dose-only effect, or another doubt; inactive means no such curve, though single readings can be large; an effect the other way counts as inactive or inconclusive.

CC(CN1c2ccccc2Sc2cccnc21)N(C)C (stereo unspecified)	none
C/C=C1\NC(=O)[C@H]2CSSCC/C=C/[C@H](CC(=O)N[C@H](C(C)C)C(=O)N2)OC(=O)C(C(C)C)NC1=O (stereo partly specified)	none
COC(=O)c1cc(CNC(=O)c2ccccc2OC)cc(NC(=O)c2ccccc2F)c1	none
O=c1c(-c2ccccc2)nc2cnc(N3CCNCC3)nc2n1Cc1ccc(F)cc1	none
COc1cc([C@@H]2c3cc4c(cc3[C@@H](O[C@@H]3O[C@@H]5CO[C@@H](C)O[C@@H]5[C@H](O)[C@@H]3O)[C@H]3COC(=O)[C@H]23)OCO4)cc(OC)c1O	none
Cc1cnc(-n2ncc(C(=O)N(C)CCc3ccccn3)c2-c2cccs2)nc1-c1ccc(F)cc1	none
O=c1c(O)c(-c2ccccc2)oc2cc(O)cc(O)c12	EPAC2 antag inconclusive
CCCCOc1ccc(CC(=O)NO)cc1	EPAC1 ag val inconclusive
C[C@@H]1CN(Cc2ccc3c(c2)CN(Cc2cccn2-c2cccnc2)CCO3)C[C@H](C)O1	none
c1ccc(-c2ccc(C(c3ccccc3)n3ccnc3)cc2)cc1 (stereo unspecified)	EPAC2 antag 50µM, EPAC1 ag val inconclusive
COc1ccc(-c2nc3cc(F)ccc3cc2CN(C(=O)c2cccs2)C2CC2)cc1	none
COc1ccc2[nH]c(-c3ccccc3)c(CCNC(C)=O)c2c1	EPAC2 antag inconclusive
CCCc1c(OCCCOc2ccc(OCC(=O)O)cc2)ccc(CC=O)c1O	EPAC2 antag 44.7µM
Cc1ccc(C(=O)Nc2ccc(S(=O)(=O)O)c3cc(S(=O)(=O)O)cc(S(=O)(=O)O)c23)cc1NC(=O)c1cccc(NC(=O)Nc2cccc(C(=O)Nc3cc(C(=O)Nc4ccc(S(=O)(=O)O)c5cc(S(=O)(=O)O)cc(S(=O)(=O)O)c45)ccc3C)c2)c1	EPAC1 ag val 89.1µM!
COc1cc2c(cc1OC)C(=O)N(C)CC2	none
Cc1ccccc1C1(CC(=O)N2CCCC2c2nccs2)CC(=O)N(C2CCCC2)C1=O (stereo unspecified)	none
N[C@H](C(=O)O)C(O)C(O)C(O)CO (stereo partly specified)	EPAC1 ag val 112µM
Nc1ncnc2c1ncn2[C@H]1O[C@H](CO)[C@@H](O)[C@@H]1O	none
